Several values for one entry are separate records, joined by “and”; a condition that tells them apart may be missing. Equal entries are not always repeated. Records with an inconclusive call do not appear. A number with no mark means an inactive call. Activity calls are given as the source filed them. Unless noted, calls follow the shape of the dose curve; as a rule, active = well fitted curve in the direction sought with a large enough effect; inconclusive = small, poorly fitted or top-dose-only effect, or another doubt; inactive = no such curve, though single readings can be large; an effect the other way counts as inactive or inconclusive.
Tests used:
[1] = molecular target: Calcium and integrin-binding protein 1 (Homo sapiens) (UniProt Q99828); experiment: Primary qHTS for Identification of Calcium Integrin Binding Protein 1 (CIB1) Competitor (AID 1508620);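 also: GST tagged CIB1 binding a fluorescein labelled alphaIIb integrin peptide tracer; top concentration of the series differs between compounds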
Calcium and integrin-binding protein 1 (Homo sapiens), sequence (Q99828 whole entry, looked up): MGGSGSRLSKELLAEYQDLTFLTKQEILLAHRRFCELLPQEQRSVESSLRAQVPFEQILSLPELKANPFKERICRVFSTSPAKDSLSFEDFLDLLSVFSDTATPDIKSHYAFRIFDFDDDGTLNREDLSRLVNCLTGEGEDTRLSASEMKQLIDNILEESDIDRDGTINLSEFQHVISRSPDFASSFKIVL
Method in brief: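 Fluorescence polarization competition: CIB1-GST (1 uM final) preincubated with compound 15 min at room temperature, then FITC-labeled alphaIIb peptide (100 nM final) added for another 15 min. Polarization read at Ex 480/Em 540.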

[2] = molecular target: Cytochrome P450 2C9 (Homo sapiens) (UniProt P11712); experiment: Cytochrome P450 family 2 subfamily C member 9 (CYP2C9) small molecule antagonists: luciferase biochemical (cell-free) qHTS assay (AID 1645842; active = well fitted curve in the direction sought with a large enough effect in the repeat runs; an effect the other way counts as inactive or inconclusive; also: nearly all actives have a fitted effect of over 55% in size; also: potency is read from the fitted curve at half-maximal effect; as to activity change, negative = inhibition: series mostly up to about 57 µM)
Cytochrome P450 2C9 (Homo sapiens), sequence (P11712 whole entry, looked up): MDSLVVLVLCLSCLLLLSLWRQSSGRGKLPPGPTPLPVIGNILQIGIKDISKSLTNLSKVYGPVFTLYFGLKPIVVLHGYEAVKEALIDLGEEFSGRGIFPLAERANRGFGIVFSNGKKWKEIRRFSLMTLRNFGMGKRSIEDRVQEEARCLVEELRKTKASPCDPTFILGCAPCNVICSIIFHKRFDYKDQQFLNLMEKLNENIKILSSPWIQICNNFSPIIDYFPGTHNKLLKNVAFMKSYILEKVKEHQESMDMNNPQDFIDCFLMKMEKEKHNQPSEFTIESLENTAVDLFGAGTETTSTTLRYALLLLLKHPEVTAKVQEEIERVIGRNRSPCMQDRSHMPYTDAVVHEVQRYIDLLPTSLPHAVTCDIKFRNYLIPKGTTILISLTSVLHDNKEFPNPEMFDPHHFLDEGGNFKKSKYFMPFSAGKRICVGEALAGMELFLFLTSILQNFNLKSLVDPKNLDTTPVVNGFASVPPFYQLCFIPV
Method in brief: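 P450-Glo CYP2C9 system: proluciferin substrate with enzyme in mix containing 0.4% BSA, 10 min at room temperature, then NADPH regeneration solution added and incubated 1 h at 37C. Detection reagent stopped reaction; luminescence read after 20 min as RLU.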

[3] = Primary qHTS for inhibitors of nuclear receptor binding SET domain protein 2 (NSD2) in an isogenic RCH-ACV NSD2 p.E1099K mutant (9B) (AID 1645876); also: nearly all actives have a fitted effect of over 70% in size; also: potency is read from the fitted curve at half-maximal effect
[4] = Primary qHTS for inhibitors of nuclear receptor binding SET domain protein 2 (NSD2) in an RCH-ACV wild type WT cells (2C) (AID 1645877); also: nearly all actives have a fitted effect of over 70% in size; also: potency is read from the fitted curve at half-maximal effect
% is scaled to controls: 0 for no effect and ±100 for the full control effect.

SMILES | Potency [1] | Potency [2] | Potency [3] | Potency [4] | activity change, negative = inhibition [2]
O=S(=O)(Nc1cc(Cl)c(Oc2cnc3ccccc3c2)c(Cl)c1)c1ccc(Cl)cc1Cl | inactive | 3.01 µM (active) |  |  | 
COc1ccc2nccc(C(=O)CC[C@@H]3CCN(CC#Cc4cc(F)cc(F)c4F)C[C@@H]3C(=O)O)c2c1 | inactive | 7.56 µM (active) |  |  | 
COc1ccccc1OCCNCC(O)CCOc1cccc2[nH]c3ccccc3c12 (stereo not given) | inactive | 0.301 µM (active) | 18.3 µM (active) | 14.5 µM (active) | 
COc1cc(C(=O)NCC2(N(C)C)CCCC2)cc(OC)c1OCc1ccccc1 | inactive | inactive |  |  | 
Cn1c(CO)c(-c2ccccc2)c2cc([N+](=O)[O-])ccc21 | inactive | 19 µM (active) |  |  | 
Cc1c(OCc2cccc(-c3ccc(C(=O)O)cc3)c2)cc2c(c1C)C(=O)C(C1CCCC1)C2 (stereo not given) | inactive | 19 µM (active) | inactive | inactive | 
Cc1ccc(-c2cn3c4c(sc3n2)CCCC4)cc1 | inactive | 16.9 µM (active) |  |  | 
C=CC(=O)N1CCC[C@@H](n2nc(-c3cccc(C(=O)Nc4ccc(C(C)C)c(C)c4)c3)c3c(N)ncnc32)C1 | inactive | 8.49 µM (active) | 8.17 µM (active) | 9.16 µM (active) | 
O=S(=O)(c1ccc(Cl)cc1)N1CCN(c2ccnc3cc(Cl)ccc23)CC1 | inactive | 2.39 µM (active) |  |  | 
CC(C)(O)c1ccc2c(c1)ncn2-c1cccc(-c2ccccc2C#N)c1 | inactive | 2.13 µM (active) |  |  | 
COc1cc(N2CCOCC2)ccc1NC(=O)c1csc(-c2cccnc2)n1 | inactive | inactive |  |  | 
CC1=C(C(=O)Nc2cc(Cl)ccc2Cl)C(c2ccco2)C2=C(CCCC2=O)N1 (stereo not given) | inactive | 1.07 µM (active) |  |  | 
CN(c1ccc(NC(=O)Nc2ccccc2)cc1)S(=O)(=O)c1cnn(-c2ccc(F)cc2)c1 | inactive | 0.425 µM (active) | 20.5 µM (active) | 16.3 µM (active) | 
C[C@@H](O[C@H]1OCCN(Cc2nn(P(=O)(O)O)c(=O)[nH]2)[C@H]1c1ccc(F)cc1)c1cc(C(F)(F)F)cc(C(F)(F)F)c1 | inactive | 13.1 µM (active) |  |  | 
CCC(=C(c1ccc(OCCN2CCCC2)cc1)c1ccc(OCCN2CCCC2)cc1)c1ccccc1 | inactive |  | 3.65 µM (active) | 3.65 µM (active) | 1.82% [at 11.5 µM]
O=C(Nc1ccc(N2C(=O)[C@@H]3[C@H](C2=O)[C@@H]2C=C[C@H]3C2)c(Cl)c1)c1ccccn1 | inactive | 12 µM (active) |  |  | 
O=C1COc2nccc(-c3ccccc3F)c2CN1Cc1cc(C(F)(F)F)cc(C(F)(F)F)c1 | inactive | 21.3 µM (active) |  |  | 
COc1cc2ncnc(Nc3ccc(O)c(Br)c3)c2cc1OC | inactive | 5.35 µM (active) | 11.6 µM (active) and 10.5 µM (active) | 13 µM (active) and 14.8 µM (active) | 
COc1cc(N2CCC(O)CC2)ccc1Nc1nc(Nc2ccccc2S(=O)(=O)C(C)C)c2[nH]cnc2n1 | inactive | 15.1 µM (active) | 5.78 µM (active) | 4.09 µM (active) | 
CC(C)c1ccccc1OC(=O)NCCc1ccc2ccccc2c1 | inactive | 0.952 µM (active) | inactive | inactive | 
C[C@H](Nc1cc2c(-c3ccc4c(c3)OCO4)noc2cn1)c1ccccc1 | inactive | 1.69 µM (active) | inactive | inactive | 
CC(C)(C)Sc1c(CC(C)(C)C(=O)O)n(Cc2ccc(Cl)cc2)c2ccc(OCc3ccc4ccccc4n3)cc12 | inactive | 1.69 µM (active) | inactive | inactive | 
Cc1cc(C(C)Nc2ccccc2C(=O)O)c2nc(N3CCOCC3)cc(=O)n2c1 (stereo not given) | inactive | 8.49 µM (active) | 0.409 µM (active) | 0.728 µM (active) | 
COc1cc(CN(CCN)C(=O)c2cccs2)ccc1OCc1ccccc1 | inactive | 10.7 µM (active) | 18.3 µM (active) | 20.5 µM (active) | 
CCCc1cc(C)[nH]c(=O)c1CNC(=O)c1cc(-c2ccc(N3CCN(C(C)C)CC3)nc2)cc2c1cnn2C(C)C | inactive | 10.7 µM (active) | 11.5 µM (active) and 7.42 µM (active) | 11.5 µM (active) and 5.25 µM (active) | 
C#CC(=O)N(c1ccc(OC)cc1OC)C(C(=O)NCC(=O)OCC)c1cccs1 (stereo not given) | inactive | 12 µM (active) | 0.183 µM (active) | 0.0649 µM (active) | 
O=C(NCc1nc2ccccc2c(=O)n1-c1ccc(F)cc1)Nc1ccc(Cl)c(C(F)(F)F)c1 | inactive | 10.7 µM (active) | 25.8 µM (active) | 23 µM (active) | 
CC(=O)NC(C)c1cnc(-c2cnc(Oc3ccc(OC(C)C)cc3)s2)s1 (stereo not given) | inactive | 9.52 µM (active) | 10.3 µM (active) | 8.17 µM (active) | 

SMILES | Potency [1] | Potency [2] | Potency [3] | Potency [4] | activity change, negative = inhibition [2]
C=CC(=O)Nc1ccc2ncnc(Nc3cccc(Br)c3)c2c1 | inactive | 3.38 µM (active) | 4.68 µM (active) | 4.17 µM (active) | 
Cc1ccccc1C(C(=O)NC1CCCCC1)N(C(=O)Cn1cnc2ccccc21)c1cccc(F)c1 (stereo not given) | inactive | 16.9 µM (active) | 12.9 µM (active) | 23 µM (active) | 
CNc1nc(NCc2ccc(NS(C)(=O)=O)cc2Cl)cc(-c2ccccn2)n1 | inactive | 2.68 µM (active) | 11.5 µM (active) | 7.28 µM (active) | 
O=C(N[C@H]1CCC[C@H](CO)C1)C1CCN(c2nc3cc(Cl)c(-c4ccc(Cl)cc4)cc3o2)CC1 | inactive | inactive | 20.5 µM (active) | 16.3 µM (active) | 
Oc1cccc(C2NC(=S)Nc3cccc(F)c32)c1 (stereo not given) | inactive | 15.1 µM (active) | 3.65 µM (active) | 4.09 µM (active) | 
Fc1ccc(-c2nc(C3CCNCC3)sc2-c2ccnc(NC3CC3)n2)cc1 | inactive | 16.9 µM (active) | 8.17 µM (active) | 6.49 µM (active) | 
Cc1nc(C#Cc2ccnc(Cl)c2)c(C)n1-c1ccc(F)cc1 | inactive | inactive | 11.5 µM (active) | 11.5 µM (active) | 
Cc1ccc(O)cc1Nc1ccnc(Nc2cccc(C(N)=O)c2)n1 | inactive | 1.9 µM (active) | 4.59 µM (active) | 4.09 µM (active) | 
CCCCCCOC(=O)/N=C(\N)c1ccc(NCc2nc3cc(C(=O)N(CCC(=O)OCC)c4ccccn4)ccc3n2C)cc1 | inactive | inactive | 20.5 µM (active) | 16.3 µM (active) | 
Cc1nc(Nc2cnn(C3CCNCC3)c2)nc2c1N(C)C(=O)c1cc3ccccc3cc1N2C | inactive | 1.07 µM (active) | 5.15 µM (active) | 2.05 µM (active) | 
CCN(CC)C(=O)C(c1ccccc1)N1CCN(c2ccc(NC(=O)c3ccccc3-c3cccnc3)cc2F)CC1 (stereo not given) | inactive | 9.52 µM (active) | inactive | inactive | 
Cn1c(=O)c2c(ncn2Cc2ccc(C(C)(C)C)cc2)n(C)c1=O | inactive | 23.9 µM (active) | 6.49 µM (active) | 7.28 µM (active) | 
Cc1cc(-c2cc(OC(=O)c3ccccc3)ccc2Cl)cc2nnc(Nc3ccc(OCCN4CCCC4)cc3)nc12 | inactive | inactive | 12.9 µM (active) | 7.96 µM (active) | 
CC(=O)c1ccc2c(c1)[C@H](NC(=O)c1ccc(F)c(Cl)c1)[C@H](O)C(C)(C)O2 | inactive | 2.68 µM (active) | inactive | inactive | 
O=S(=O)(Nc1ccccc1N1CCCCC1)c1ccc(Cl)s1 | inactive | 5.35 µM (active) | inactive | inactive | 
O=C(NCCCN1CCOCC1)c1cnn2c(-c3ccccc3)cc(-c3ccccc3)nc12 | inactive | 3.79 µM (active) | inactive | inactive | 
CCCCNc1ncc2c(-c3ccc(S(=O)(=O)N4CCOCC4)cc3)nn(C3CCC(O)CC3)c2n1 (stereo not given) | inactive | 9.52 µM (active) |  | 1.03 µM (active) | 
CCOC(=O)c1cnc2ccc(-c3cncc(NS(=O)(=O)c4ccccc4)c3)cn12 | inactive | 0.134 µM (active) | 0.29 µM (active) | 0.258 µM (active) | 
CN(C)CC#CCCC(=O)C(O)(c1ccccc1)C1CCC1 (stereo not given) | inactive | 10.7 µM (active) | inactive | inactive | 
Cc1noc(C)c1-c1cc(O)cc(C(O)c2ccccc2)c1 (stereo not given) | inactive | 0.849 µM (active) | 0.916 µM (active) | 1.03 µM (active) | 
Cc1cc(NC(=O)c2cccc(NC(=O)/C=C/CN(C)C)c2)ccc1Nc1nccc(-c2cccnc2)n1 | inactive | 16.9 µM (active) | 4.61 µM (active) | 4.59 µM (active) | 
CCN(Cc1ccccc1)C(=O)Cn1c(=O)n(C)c2cnc(-c3ccccc3)nc21 | inactive | 19 µM (active) | inactive | inactive | 
CCNC(=O)Nc1ccc(-c2nc3c(c(N4CCOCC4C)n2)CCN(C2COC2)C3)cc1 (stereo not given) | inactive | 16.9 µM (active) | 0.325 µM (active) | 0.459 µM (active) | 
O=C(Nc1ccc2[nH]nc(-c3ccncc3)c2c1)[C@@H]1CCN(CC(=O)N2CCN(c3ccc(-c4ncccn4)cc3)CC2)C1 | inactive | 6.74 µM (active) and 1.69 µM (active) | 9.16 µM (active) and 14.8 µM (active) | 10.3 µM (active) and 11.8 µM (active) | 
CC1(C(=O)Nc2ccc(F)nc2)CCCN1c1nc(Nc2cc(C3CC3)[nH]n2)c2cccn2n1 (stereo not given) | inactive | 10.7 µM (active) | 1.29 µM (active) | 0.649 µM (active) | 
Cc1onc(-c2ccccc2)c1C(=O)N1CCN(c2ccc([N+](=O)[O-])cc2Cl)CC1 | inactive | 9.52 µM (active) | inactive | inactive | 
COc1cc2c(cc1OC)CN(C(=O)/C=C/c1c(-c3ccccc3)n(C)c3ncccc13)CC2 | inactive | 0.268 µM (active) | 8.17 µM (active) | 11.5 µM (active) | 

From PubChem BioAssay (NCATS)
